Sampled rows, rich in hits. Any-hit rate of the full collection: about 12%.
JMJD2A Tudor: inhibitors of human JMJD2A Tudor domain | O75164 | AlphaScreen JMJD2A-Tudor / H3K4me3 peptide binding | AID 504339 | Potency, µM (top dose mostly 114 µM), for the others: at the top dose activity change, negative = inhibition, actives largely listed as inhibitors | 390,000 compounds, 4.4% hits; further: on the % scale 0 is the no-effect control and ±100 the full control effect; nearly all actives have a fitted effect of over 50% in size
Sfp PPTase inh: inhibitors of Bacillus subtilis Sfp phosphopantetheinyl transferase | Q9F4F7 | Biochemical Sfp PPTase activity, qHTS | Potency, µM, inactives show largest response in the series, negative = inhibition, actives largely listed as inhibitors | 310,000 compounds, 3.5% hits;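 further: the enzyme is Sfp with the accession as filed and its product quenches rhodamine fluorescence; 0% = enzyme reaction without inhibitor and -100% = no enzyme wells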
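Sfp 15 nM + cpd, 15 min RT; start w/ rhodamine-CoA 5 uM, BHQ-2-YbbR 12.5 uM (final); 50 mM Hepes pH 7.6, 10 mM MgCl2, 0.01% NP-40, 0.01% BSA; read 525/598 nm at 0 and 30 min.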
BAZ2B block: BAZ2B (human) inhibition | Potency, µM (highest dose often 114 µM), for inactives: at the highest dose activity change, negative = inhibition, usual class: inhibitors | AlphaScreen BAZ2B-H3K14Ac peptide displacement | AID 504333 | 360,000 compounds, 4.4% hits; further: on the % scale 0 is the no-effect control and ±100 the full control effect; nearly all actives have a fitted effect of over 60% in size
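AlphaScreen displacement: compounds (up to 110uM) incubated 30 min at room temperature with a preformed 50 nM BAZ2B/50 nM biotinylated H3K14Ac peptide complex in PBS pH 7.4 with Tween-20. Donor and acceptor beads at 10 ug/mL final added, 20 min light-protected before reading.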
HP1b chromo inh: HP1-beta chromodomain-methylated histone interaction inhibition. AlphaScreen HP1-beta / biotin-H3K9me3 peptide binding. Potency, µM (highest dose often 114 µM), inactives show top-dose activity change, negative = inhibition, hits mostly inhibitors. 390,000 compounds, 0.56% hits. AID 540317; further: nearly all actives have a fitted effect of over 70% in size
Target sequence (P83916 whole entry, looked up): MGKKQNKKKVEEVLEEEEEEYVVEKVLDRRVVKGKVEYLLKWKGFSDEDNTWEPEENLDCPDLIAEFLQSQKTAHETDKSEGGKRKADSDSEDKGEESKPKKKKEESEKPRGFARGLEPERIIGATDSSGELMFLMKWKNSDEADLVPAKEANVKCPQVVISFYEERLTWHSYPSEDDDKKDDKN
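Compound inhibition of the preformed complex between 50 nM HP1-beta and 50 nM biotinylated H3K9me3 peptide was read by AlphaScreen. Buffer was PBS pH 7.4 with 0.01% Tween-20. Incubations ran 30 min at room temperature, with 10 ug/mL donor/acceptor beads.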
G9a inh: G9a (human) methyltransferase inhibition; G9a H3K9 monomethylation, AlphaScreen, 2 h; Potency, µM (highest dose often 102 µM), inactives show top-dose activity, negative = inhibition, usual class: inhibitors; Q96KQ7; 350,000 compounds, 8.8% hits; further: on the % scale 0 is the no-effect control and ±100 the full control effect; nearly all actives have a fitted effect of over 75% in size
Target sequence (Q96KQ7 913-1193 limits assumed): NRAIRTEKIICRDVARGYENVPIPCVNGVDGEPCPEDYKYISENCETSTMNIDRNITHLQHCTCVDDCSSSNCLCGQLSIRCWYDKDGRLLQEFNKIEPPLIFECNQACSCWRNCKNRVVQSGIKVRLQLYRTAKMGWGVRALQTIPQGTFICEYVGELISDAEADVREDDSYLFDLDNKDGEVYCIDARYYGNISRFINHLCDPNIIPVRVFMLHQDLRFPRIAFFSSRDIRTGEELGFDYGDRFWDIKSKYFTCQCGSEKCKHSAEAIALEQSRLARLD
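Quantitative HTS format: methyltransferase activity on a biotin-tagged H3K9 peptide is measured by AlphaScreen, using a rabbit anti-monomethyl-H3K9 antibody with streptavidin donor and anti-IgG acceptor beads. Final levels are 20 nM enzyme, 500 nM peptide, 20 uM SAM; 2 h RT.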
L3MBTL1 block: L3MBTL1 (human) inhibition; Q9Y468; AlphaScreen L3MBTL1–H3K9me1 peptide binding; Potency, µM (doses to about 57.1 µM), inactives show at the highest dose activity, negative = inhibition, hits mostly inhibitors; 230,000 compounds, 0.66% hits; AID 485360; further: on the % scale 0 is the no-effect control and ±100 the full control effect; nearly all actives have a fitted effect of over 60% in size
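First, the protein-peptide complex forms for 30 min at room temperature (L3MBTL1 50 nM, biotinylated H3K9me1 peptide 75 nM). Next, compounds are pin-transferred and incubated 30 min. Finally, AlphaScreen beads are added and read after 30 min.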
* hit, by the source's call; ? = inconclusive; / = not tested or not shown; [ ] = another dose, or the depositor's remark. The call rests on the fitted dose curve; in most records, active means well fitted curve in the direction sought with a large enough effect; inconclusive means small, poorly fitted or top-dose-only effect, or another doubt; inactive means no such curve, though single readings can be large; an effect the other way counts as inactive or inconclusive. Potency means the concentration at half of the fitted maximal effect.

SMILES	JMJD2A Tudor	Sfp PPTase inh	BAZ2B block	HP1b chromo inh	G9a inh	L3MBTL1 block
C/C(=N\NC(=S)Nc1c(C)cccc1C)c1ccc(OC(F)F)cc1	?	-25%	-6%	10%	8.9µM*	-11%
CN(C)CCCN(C(=O)c1ccc2c(c1)CCCC2)c1nc2ccc(Cl)cc2s1	40µM*	35µM*	?	-38%	?	-19%
Cn1cc(Cl)c(C(=O)NNC(=S)NCc2ccco2)n1	-25%	56µM*	9%	-5%	40µM*	21%
NC(=O)C1CCN(C(=O)c2ccc3c(c2)N(Cc2cccc(Cl)c2)C(=O)c2ccccc2S3=O)CC1 (stereo unspecified)	-4%	/	5%	-12%	5%[59 µM]	/
O=C(CSc1ncn[nH]1)N1N=C2/C(=C/c3ccccc3)CCCC2C1c1ccccc1 (stereo unspecified)	?	2%	-25%	9%	11µM*	-4%
Cn1ncc(N=Cc2c(O)ccc3ccccc23)c1C(=O)Nc1cccc(Cl)c1	?	?	50µM*	-8%	7.9µM*	3%
COc1ccccc1C(=O)N/C(=C/c1ccc(Br)cc1)C(=O)N1CCCC1	50µM*	-11%	-15%	-19%	14%	-23%
C=CCN1CN(S(=O)(=O)c2cccc(Cl)c2)c2nc3ccccc3nc21	-4%	0%	-30%	36%	79µM*	/
S=C(NCCCN(Cc1ccc(Cl)cc1)c1ccc(Br)cn1)NCc1ccc2nc[nH]c2c1	50µM*	/	/	-15%	/	/
COCC1=C(C(=O)OC(C)OC(=O)OC(C)C)N2C(=O)[C@@H](NC(=O)/C(=N\OC)c3csc(N)n3)[C@H]2SC1 (stereo partly specified)	-23%	/	/	22%	/	/
O=C(CCCN1C(=O)/C(=C\c2ccccc2)SC1=S)Nc1ccc(C(=O)O)cc1	?	7%	-26%	-23%	?	/
CN(CCc1ccc(Cl)c(Cl)c1)CCN1CCCC1	/	?	/	/	43%[59 µM]	/
O=c1c2cc([N+](=O)[O-])ccc2nc2n1CCCC2	-18%	-4%	-5%	-1%	11%	/
O=C1OC(CO)C(O)C(O)C1O (stereo unspecified)	/	9%	/	/	8%[2.33 µM]	/
CN(c1ccc(O)cc1)c1nc(-c2ccccc2)cs1	-24%	-11%	50µM*	-8%	?	-18%
COc1cc2c(cc1OC)C(c1ccccc1)CC2=O (stereo unspecified)	-19%	-5%	-5%	18%	/	/
CCC1CN(C(=O)Nc2cccc3c2CCCC3)c2ccccc2O1 (stereo unspecified)	0%	/	-2%	47%	2%[59 µM]	/
CCCCn1c(N)c(N(CCOC)C(=O)c2cc3c(s2)CCCCC3)c(=O)[nH]c1=O	-14%	/	-10%	6%	-27%	-5%
Cc1ccc2nc(CCl)[n+]([O-])c(-c3ccccc3)c2c1	18µM*	6%	-32%	9%	?	7%
COc1ccc(C(=O)c2cn(Cc3cccc(C)c3)c3cc4c(cc3c2=O)OCCO4)cc1OC	-18%	/	-28%	26%	-28%[59 µM]	/
CC(C)Sc1nnc(Nc2ccccc2)s1	0%	-4%	5%	35%	50µM*	4%
O=S1(=O)N=C(N/N=C/c2ccc(Br)o2)c2ccccc21	?	1%	0%	19%	40µM*	1%
Cc1cc(C)c2c(n1)nn1c(C)c(CCC(=O)Nc3ccc(C)c(Cl)c3)c(C)nc21	-14%	/	-9%	14%	3%[59 µM]	/
COc1cc(/C=N/NC(=O)c2ccccc2)ccc1O	1%	9%	1%	28%	25%	2%
CC[C@H](C)[C@H](NC(=O)[C@H](Cc1ccc(O)cc1)NC(=O)[C@H](Cc1cnc[nH]1)NC(=O)[C@H](CCCNC(=N)N)NC(=O)[C@H](CC(C)C)NC(=O)[C@H](C)NC(=O)[C@H](CO)NC(=O)[C@H](Cc1ccc(O)cc1)NC(=O)[C@H](Cc1ccc(O)cc1)NC(=O)[C@H](CCCNC(=N)N)NC(=O)[C@H](C)NC(=O)[C@H](CC(C)C)NC(=O)[C@H](CC(=O)O)NC(=O)[C@H](CCC(=O)O)NC(=O)[C@H](C)NC(=O)[C@@H]1CCCN1C(=O)[C@H](C)NC(=O)[C@H](CC(=O)O)NC(=O)[C@H](CCC(=O)O)NC(=O)CNC(=O)[C@@H]1CCCN1C(=O)[C@H](CC(N)=O)NC(=O)[C@H](CC(=O)O)NC(=O)[C@@H]1CCCN1C(=O)[C@H](CCCCN)NC(=O)[C@@H](N)CO)C(=O)N[C@@H](CC(N)=O)C(=O)N[C@@H](CC(C)C)C(=O)N[C@H](C(=O)N[C@H](C(=O)N[C@@H](CCCNC(=N)N)C(=O)N[C@@H](CCC(N)=O)C(=O)N[C@@H](CCCNC(=N)N)C(=O)N[C@@H](Cc1ccc(O)cc1)C(N)=O)[C@@H](C)O)[C@@H](C)CC	/	-26%	/	/	/	/
SMILES	JMJD2A Tudor	Sfp PPTase inh	BAZ2B block	HP1b chromo inh	G9a inh	L3MBTL1 block
O=C1CCCN1CCCNCC(=O)N1c2ccccc2Sc2ccccc21	10µM*	?	22µM*	?	?	/
CC1(c2ccccc2Cl)NC(=O)N(CC(=O)Nc2ccc(N3CCCCC3)cc2)C1=O (stereo unspecified)	?	/	35µM*	-24%	14µM*	-3%
CCN(CC)c1ccc(NC(=O)c2ccccn2)cc1S(=O)(=O)Nc1ccccc1OC	56µM*	/	?	?	2.5µM*	-9%
COc1ccccc1N1CCN(C(=O)Cn2cnc3sc(C)c(S(=O)(=O)N4CCC(C)CC4)c3c2=O)CC1	-3%	/	0%	27%	?	/
CCOCCCn1c(=N)c(S(=O)(=O)c2ccc(C)cc2)cc2c(=O)n3cccc(C)c3nc21	2%	/	-2%	36%	-23%[59 µM]	/
O=C(NCc1ccc(Cl)cc1)C1CCN(c2ncnc3c2nc2n3CCCCC2)CC1	-20%	/	-1%	-5%	-2%[59 µM]	/
Cc1ccc(N2CCN(C(=O)C3CCN(c4ncnc5c4nc4n5CCCCC4)CC3)CC2)c(C)c1	-9%	/	-13%	27%	-27%[59 µM]	/
Cc1cc(C)c(S(=O)(=O)NCC(c2ccco2)N2CCN(c3ccccc3)CC2)c(C)c1 (stereo unspecified)	-22%	/	-22%	14%	-4%[59 µM]	/
O=C(/C=C/c1cccc(Oc2ccccc2)c1)N1CCOCC1	-14%	4%	-4%	22%	-19%	/
CN(C)c1nc(N)c2ncc(=S)[nH]c2n1	3.2µM*	50µM*	-32%	20%	1.8µM*	-6%
COc1ccc(NC(=O)Cn2c(=O)oc3cc(S(=O)(=O)N4CCC(C)CC4)ccc32)c(OC)c1	?	/	-16%	36%	1%[59 µM]	/
N#Cc1ccc(C[C@H](C(=O)O)N2C(=O)c3ccc(C(=O)O)cc3C2=O)cc1	-27%	20%	-5%	/	-5%[12.7 µM]	13%
COCCn1ccc2c(OCC(=O)Nc3cccc(OC)c3)cccc2c1=O	-7%	/	-10%	9%	-3%[59 µM]	/
O=C1CNC(=S)N1CCc1ccc(O)c(O)c1	?	45µM*	-1%	-1%	10µM*	/
COc1ccc(Cc2n[nH]c(=S)n2C)cc1Br	20µM*	?	11%	5%	?	-22%
CCOc1ccc(NC(=O)c2ccccn2)cc1	16µM*	10%	8%	18%	-4%[59 µM]	-5%
COc1cc(/C=N/Nc2ccc(C(=O)O)cc2)ccc1O	?	?	50µM*	50µM*	?	/
COc1ccc(C(=O)N/N=C(\C)CC(=O)Nc2ccc(N(C)C)cc2)c(OC)c1	?	3%	40µM*	?	13%[0.501 µM]	8%[2.29 µM]
Cc1c(Cl)ccc2c1NC(=O)[C@]21N[C@@H](Cc2ccccc2)[C@H]2C(=O)N(c3ccc(F)cc3)C(=O)[C@H]21	-29%	13%	?	12%	1.6µM*	/

Bioassay records as filed in PubChem.
